Only some compounds are listed: those with a hit (about 3.1% of all), similar ones and a draw of the others.
HSF1 activator – HSF-1 activators, primary screen, NIH3T3-HGL cells, MG132 stress, luminescence, single point | NIH3T3-HGL HSF-1 luciferase reporter, 8 h; 100% = twice DMSO control signal | activation, % at 9 µM | 300,000 compounds, 1.7% hits | AID 504408, 2011;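 active = mean replicate activation of at least 50% with a set share of replicates each reaching 50%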
ARNT-TACC3 inh – disruptors of ARNT/TACC3 protein interaction, primary screen, biochemical, AlphaScreen, single concentration | 390,000 compounds, 0.66% hits | AlphaScreen His-ARNT PAS-B/GST-TACC3 binding, luminescence; TACC3 fragment carries E629A point mutation | inhibition, % at 9.99 µM | Transforming acidic coiled-coil-containing protein 3 (Homo sapiens), Q9Y6A5 | AID 623870, 2012;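 active = mean inhibition of replicates at least 50% and at least half of replicates each reaching 50%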
HSP90 inh – HSP90 inhibitors, primary screen, cell lysate, luminescence. Heat shock protein HSP 90 (rabbit reticulocyte lysate; luciferase refolding). Rabbit reticulocyte lysate, luciferase refolding luminescence, 3 h. inhibition, % at 5.6 µM. 290,000 compounds, 0.91% hits. AID 1789, 2009;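 active = inhibition above the screen-wide mean plus 3 SD, computed separately per campaign, cut at about 16% in these data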;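 note: inhibitors lower the luminescence because luciferase stays unfolded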
HSF1 inhib – HSF1 inhibitors in luciferase reporter cells, primary screen, cell-based, NIH3T3, luminescence; NIH3T3-HGL HSE-luciferase, MG132-induced, luminescence 8 h; stronger effect = lower value; AID 2098, 2009; 300,000 compounds, 0.77% hits; activity change, negative = inhibition, % at 7.5 µM (by protocol);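 active = more than half of replicate wells show activity change below -50%, luminescence cut by over half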;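 note: luciferase reports HSF-1 transcriptional activity via heat shock element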
HIF act – HIF pathway transcriptional activators, primary screen, cell-based, U2OS HRE-luciferase, luminescence | U2OS HRE-luciferase reporter; normalized: DMSO 0%, desferrioxamine 100% | AID 1910, 2009 | 300,000 compounds, 0.32% hits | activation, % at 7.5 µM (by protocol);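 active = mean activation of at least 10% of the iron chelator positive control signal, with at least half of replicates also reaching 10%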
HSP90 inh confirm – HSP90 inhibitors, confirmation, cell lysate, luminescence; shares compounds with HSP90 inh; rabbit reticulocyte lysate, luciferase refolding luminescence, 3 h; inhibition, % at 5.9 µM; 2,300 compounds, 64% hits; in the data active = inhibition above about 18%
luciferase ctr – firefly luciferase inhibitors, HSP90 counter-screen, confirmation, artefact control for HSP90 inhibitor project, biochemical, luminescence, triplicate; shares compounds with HSP90 inh; purified native firefly luciferase; inhibition, % at 5.9 µM; 2,300 compounds, 48% hits; AID 1847, 2009;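 active = inhibition above the mean inhibition of all tested sample wells plus 3 SD, cut at about 10% in these data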
Target sequence (P08659 whole entry, looked up): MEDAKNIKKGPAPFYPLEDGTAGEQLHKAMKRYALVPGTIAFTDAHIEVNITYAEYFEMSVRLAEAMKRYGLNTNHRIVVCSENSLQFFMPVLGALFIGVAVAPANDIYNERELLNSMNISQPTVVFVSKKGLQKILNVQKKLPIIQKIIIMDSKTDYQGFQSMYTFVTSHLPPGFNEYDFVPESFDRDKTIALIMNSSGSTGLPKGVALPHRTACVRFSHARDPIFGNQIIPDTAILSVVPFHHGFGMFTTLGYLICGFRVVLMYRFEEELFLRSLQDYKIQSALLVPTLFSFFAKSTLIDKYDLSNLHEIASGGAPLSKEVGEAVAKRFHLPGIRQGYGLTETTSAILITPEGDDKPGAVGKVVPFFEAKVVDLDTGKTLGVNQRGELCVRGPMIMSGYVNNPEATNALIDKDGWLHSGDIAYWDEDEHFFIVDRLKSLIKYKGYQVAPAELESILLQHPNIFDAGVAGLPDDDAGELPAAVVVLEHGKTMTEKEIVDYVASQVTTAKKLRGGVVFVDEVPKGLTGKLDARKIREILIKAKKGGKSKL
Large screens that a line does not name were inactive (follow-up assays come after a bar, where shown).

Cc1nnc(SCC(=O)Nc2ncc3c(n2)CC(c2ccccc2)CC3=O)s1 (stereo not drawn)	HSP90 inh 35 | HSP90 inh confirm inactive | luciferase ctr inactive
C[C@H](CO)N1C[C@H](C)[C@H](CN(C)Cc2ccccc2)OCCCC[C@H](C)Oc2ccc(NC(=O)Nc3ccc(C(F)(F)F)cc3)cc2C1=O	none (no result: HSF1 activator, HSP90 inh, HSF1 inhib, HIF act)
CN(C)CCCNC(=O)C[C@@H]1CC[C@@H]2[C@H](COc3ccc(NC(=O)C4CCC4)cc3C(=O)N2C)O1	none (no result: HSF1 activator, HSP90 inh, HSF1 inhib, HIF act)
COc1ccc(CNC(=O)CN2CCN(c3ccccc3)CC2)cc1	none
O=[N+]([O-])/C(=C\Nc1ccccc1)S(=O)(=O)c1ccccc1	HSP90 inh 18.1 | HSP90 inh confirm inactive | luciferase ctr inactive
O=C(C[C@H]1C=C[C@H](NC(=O)NC2CCCCC2)[C@H](CO)O1)NCc1ccc(F)cc1	none (no result: HSF1 activator, HSP90 inh, HSF1 inhib, HIF act)
C[C@@H]1CN([C@H](C)CO)C(=O)c2cccc(NC(=O)c3nc4ccccc4s3)c2O[C@H]1CN(C)C(=O)NC1CCCCC1	none (no result: HSF1 activator, HSP90 inh, HSF1 inhib, HIF act)
C=CCn1c(NS(=O)(=O)c2ccccc2)c(S(=O)(=O)c2ccc(C)cc2)c2nc3ccccc3nc21	HSP90 inh 21.8 | HSP90 inh confirm 52.4 | luciferase ctr inactive
O=C(CCN1CCCCC1)N[C@@H]1CC[C@H](CCNS(=O)(=O)c2ccc(Cl)cc2)O[C@@H]1CO	none (no result: HSF1 activator, HSP90 inh, HSF1 inhib, HIF act)
C=CCN1C(=O)c2cccc3c(N4CCCCC4)ccc(c23)C1=O	none
CC(=O)N/N=C\c1cccc(OC/C=C/c2ccccc2)c1	HSP90 inh 20.9 (no result: HSF1 activator, HSF1 inhib, HIF act) | HSP90 inh confirm 18.6 | luciferase ctr inactive
Cc1ccc(C(=O)Nc2ccc3ccccc3c2)cc1	HSP90 inh 68.8 | HSP90 inh confirm 75.7 | luciferase ctr 69.1
O=c1c(Br)c(Br)cnn1-c1ccccc1	none (no result: HSF1 activator, HSF1 inhib, HIF act)
O=C(Nc1cccc(O)c1)c1noc2c1CCc1ccccc1-2	HSP90 inh 40 | HSP90 inh confirm 61 | luciferase ctr 54
O=C(Nc1ccc2nc3n(c(=O)c2c1)CCCCC3)c1cc([N+](=O)[O-])ccc1F	HSP90 inh 34, HSF1 inhib -68 | HSP90 inh confirm inactive | luciferase ctr inactive
Cc1nc(NC(=O)c2ccccc2)sc1-c1csc(Nc2ccc(C(=O)O)cc2)n1	HSP90 inh 30.9 | HSP90 inh confirm inactive | luciferase ctr inactive
COc1ccccc1NC(=O)CSc1nc2ccccc2cc1Cc1ccccc1	HSP90 inh 31 | HSP90 inh confirm 24 | luciferase ctr inactive
C/C(=N\NC(=O)c1c(C)nc2ccccn12)c1ccccc1F	none
CO[C@@H]1CN(C)C(=O)c2cc(NC(=O)C3CCC3)ccc2OC[C@H](C)N(C)C[C@@H]1C	none (no result: HSF1 activator, HSP90 inh, HSF1 inhib, HIF act)
N/C(=N\NC(=O)Nc1ccc(Cl)cc1)c1ccccn1	ARNT-TACC3 inh 65.9, HSP90 inh 23.6 | HSP90 inh confirm inactive | luciferase ctr inactive
N#CCc1ccc(OC(=O)c2cccnc2Cl)cc1	none (no result: HSP90 inh)
O=C(Nc1cccc(-c2cn3c(n2)SCC3)c1)c1ccc2ccccc2n1	HSP90 inh 50.4 | HSP90 inh confirm 30.8 | luciferase ctr inactive
COC(=O)c1ccc(NC(=O)c2sc3nc(-c4ccccc4)cn3c2C)cc1	HSP90 inh 21 | HSP90 inh confirm 18 | luciferase ctr inactive
C/C=C/c1ccc([C@@H]2[C@@H](CO)N(Cc3ccccn3)[C@H]2CNC(C)=O)cc1	none (no result: HSF1 activator, HSP90 inh, HSF1 inhib, HIF act)
N=C1S/C(=C\c2ccco2)C(=O)N1c1ccc2c(c1)OCO2	none
Oc1cccc(/C=N/N=C/c2cccc(O)c2O)c1O	HSP90 inh 25 | HSP90 inh confirm 71 | luciferase ctr 74
O=[N+]([O-])/C=C/c1c(OCc2ccccc2)ccc2ccccc12	none
Nc1ccc(C(=O)OCc2nc3ccccc3s2)cc1	none
COc1ccc(NC(=O)N(C)C[C@@H]2OCCCC[C@@H](C)Oc3ccc(NS(=O)(=O)c4ccc(F)cc4)cc3C(=O)N([C@H](C)CO)C[C@@H]2C)cc1	none (no result: HSF1 activator, HSP90 inh, HSF1 inhib, HIF act)
CC(=O)N(Cc1ccc(F)cc1)c1cccc(C)c1C	none (no result: ARNT-TACC3 inh)
Cc1ccc(F)c(NC(=S)Nc2cccc3ccccc23)c1	HSP90 inh 18 | HSP90 inh confirm inactive | luciferase ctr inactive
Fc1ccccc1OCCSc1nnnn1-c1ccccc1	HSP90 inh 25 | HSP90 inh confirm 29 | luciferase ctr inactive
C[C@@H](NC(=O)C[C@H]1C[C@@H]2c3cc(NS(C)(=O)=O)ccc3O[C@@H]2[C@H](CO)O1)c1ccccc1	none (no result: HSF1 activator, HSP90 inh, HSF1 inhib, HIF act)
COC(=O)c1sc(NC(=O)CSc2nnnn2-c2cccc(OC)c2)nc1C	HSP90 inh 20 | HSP90 inh confirm inactive | luciferase ctr inactive
CCC/C=N/Nc1nc2ccccc2s1	HSF1 activator inconclusive, HSP90 inh 19.8 | HSP90 inh confirm inactive | luciferase ctr inactive
COC(=O)c1ccc(Cn2nc(C)cc2C)cc1	HSP90 inh 24 | HSP90 inh confirm inactive | luciferase ctr inactive
CNC(=S)NNC(=O)c1cccn(Cc2ccc(Cl)c(Cl)c2)c1=O	none (no result: ARNT-TACC3 inh)
Cc1c(/C(O)=C2/C(=O)C(=O)N(CCN3CCOCC3)C2c2ccccn2)cnn1-c1ccccc1 (stereo not drawn)	HSP90 inh 76, HSF1 inhib -85 | HSP90 inh confirm 22 | luciferase ctr 36
Cc1nc(NC(=O)c2cccc(Cl)c2)sc1C(=O)N1CCCCC1	HSP90 inh 34 | HSP90 inh confirm 48 | luciferase ctr inactive
CC(C)CNC(=O)c1cc(-c2ccc3c(c2)OCO3)on1	HSP90 inh 31 | HSP90 inh confirm 38 | luciferase ctr 24
CC=Cc1ccc2n(c1=O)C[C@H]1[C@H](CO)[C@@H](C(=O)NCCC)[C@@H]2N1C(=O)c1ccccc1 (mixture of isomers)	none (no result: HSF1 activator, HSP90 inh, HSF1 inhib, HIF act)
Cc1ccc(S(=O)(=O)N(C)C[C@H]2Oc3ccc(NC(=O)Nc4ccccc4)cc3CC(=O)N([C@H](C)CO)C[C@@H]2C)cc1	none (no result: HSF1 activator, HSP90 inh, HSF1 inhib, HIF act)
COc1ccc(-c2cc(C(=O)Nc3cccc(O)c3)no2)cc1	HSP90 inh 31 | HSP90 inh confirm 70 | luciferase ctr 54
COc1ccccc1CN1CCN(Cc2nc(-c3cccs3)no2)CC1	none
CO[C@@H]1CN(C)C(=O)c2cc(NC(=O)c3cc(C)on3)ccc2OC[C@H](C)N(C(=O)C2CC2)C[C@H]1C	none (no result: HSF1 activator, HSP90 inh, HSF1 inhib, HIF act)
CCOC(=O)c1csc(NC(=O)c2ccc(OCC)cc2)n1	HSP90 inh 41.6 | HSP90 inh confirm 75.0 | luciferase ctr inactive

Screens (PubChem BioAssay)
